Only a selection was taken, and hits are over-represented in it overall.
NOMO-1 viab: STK33 inhibitor candidate reducing NOMO-1 cell viability | NOMO-1 AML viability, CellTiter-Glo luminescence, 72 h | inhibition, % (concentration not given with the values) | AID 2330 | 7.5% of 37,000 active; in the data active means inhibition above about 80%; inconclusive means no clear call, values can overlap the other calls
U2OS ROS induce: inducers of reactive oxygen species in cancer cells; 2% of 46,000 active; U2OS ROS induction, H2DCF-DA fluorescence; AID 624156; ROS induction (% of piperlongumine), % at 10 µM; in the data active means ROS induction above about 79%, passing the limit was not always enough; inconclusive means no clear call, values can overlap the other calls
Numbers stand for hits.

What do the screens show for `Cc1noc(C)c1NC(=O)Nc1ccc2c(c1)CC(=O)N([C@@H](C)CO)C[C@H](C)[C@H](CN(C)Cc1ccc(-c3ccccc3)cc1)O2`?
NOMO-1 viab: 99; U2OS ROS induce: inactive

Results for C[C@H](CO)N1C[C@H](C)[C@H](CN(C)S(C)(=O)=O)Oc2ccc(NC(=O)Nc3ccc(C(F)(F)F)cc3)cc2CC1=O ?
NOMO-1 viab: 98; U2OS ROS induce: inactive

How did COc1cccc(OCc2nc(-c3ccc(OC)c(OC)c3)no2)c1 do in these assays?
NOMO-1 viab: inactive

Results for C[C@@H]1CN([C@H](C)CO)C(=O)Cc2cc(NC(=O)Nc3ccc(C(F)(F)F)cc3)ccc2O[C@H]1CN(C)C(=O)NC1CCCCC1 ?
NOMO-1 viab: inactive; U2OS ROS induce: inactive

Results for C[C@H](CO)N1C[C@H](C)[C@@H](CN(C)C(=O)Nc2ccc(F)cc2)Oc2ccc(NC(=O)Nc3ccc(C(F)(F)F)cc3)cc2C1=O ?
NOMO-1 viab: inactive; U2OS ROS induce: inactive

What do the screens show for `C[C@H](CO)N1C[C@H](C)[C@H](CN(C)Cc2ccc(-c3ccccc3)cc2)Oc2ccc(NC(=O)Nc3ccc(F)cc3)cc2C1=O`?
NOMO-1 viab: 104.1; U2OS ROS induce: inactive

How did CCCN(CCC)S(=O)(=O)c1ccc(F)c(C(=O)Nc2cc(C)ccc2OC)c1 do in these assays?
U2OS ROS induce: inactive

How did O=C(Cn1c(-c2cccs2)cc2ccccc21)NC1CCCCC1 do in these assays?
U2OS ROS induce: 115

What do the screens show for `CC(=O)N1c2ccccc2C(C)(c2ccccc2)CC1(C)C` (stereo not drawn)?
NOMO-1 viab: inconclusive; U2OS ROS induce: inactive

How did CC(Sc1nc(=O)cc(N)n1-c1ccccc1)C(=O)Nc1cccc(Cl)c1 (stereo not drawn) do in these assays?
NOMO-1 viab: inactive

What do the screens show for `CCOc1ccc(C(C)C)cc1S(=O)(=O)n1c(C)nc2ccccc21`?
NOMO-1 viab: inactive

What do the screens show for `C[C@@H]1CN([C@H](C)CO)C(=O)Cc2cc(NC(=O)c3ccncc3)ccc2O[C@H]1CN(C)Cc1ccc(C(=O)Nc2ccccc2N)cc1`?
NOMO-1 viab: inactive; U2OS ROS induce: inactive

How did O=C(Cn1c(-c2cccs2)cc2ccccc21)N1CCCCC1 do in these assays?
U2OS ROS induce: inactive

How did C[C@@H]1CN([C@@H](C)CO)C(=O)c2cc(NC(=O)Nc3ccccc3)ccc2O[C@H]1CN(C)Cc1ccc(-c2ccccc2)cc1 do in these assays?
NOMO-1 viab: 111.8; U2OS ROS induce: inactive

Results for C[C@@H]1CN([C@H](C)CO)C(=O)Cc2cc(NC(=O)Nc3ccccc3)ccc2O[C@H]1CN(C)S(=O)(=O)c1ccccc1 ?
NOMO-1 viab: inactive; U2OS ROS induce: inactive

What do the screens show for `COc1ccc([C@@]2(O)c3c(ccc(/C=C/C4(C)CCC(C)(C)CO4)c3O)NC(=O)[C@@H]2OC)cc1` (stereo partly drawn)?
NOMO-1 viab: inactive; U2OS ROS induce: inactive

How did C[C@@H]1CN([C@H](C)CO)C(=O)c2cc(NC(=O)Nc3ccc(C(F)(F)F)cc3)ccc2O[C@H]1CN(C)S(=O)(=O)c1ccc(Cl)cc1 do in these assays?
NOMO-1 viab: inactive; U2OS ROS induce: inactive

What do the screens show for `C[C@H](CO)N1C[C@H](C)[C@H](CN(C)CC2CCCCC2)Oc2ccc(NC(=O)CCCN(C)C)cc2CC1=O`?
NOMO-1 viab: inactive; U2OS ROS induce: inactive

Results for C[C@H](CO)N1C[C@H](C)[C@@H](CN(C)Cc2ccc(C(F)(F)F)cc2)Oc2ccc(NC(=O)Nc3ccccc3)cc2C1=O ?
NOMO-1 viab: inactive; U2OS ROS induce: inactive

Results for C[C@H](CO)N1C[C@H](C)[C@@H](CN(C)Cc2ccc(-c3ccccc3)cc2)Oc2c(NC(=O)c3ccncc3)cccc2C1=O ?
NOMO-1 viab: 83; U2OS ROS induce: 149

How did C[C@@H]1CN([C@H](C)CO)C(=O)c2cc(NC(=O)C3CCCCC3)ccc2O[C@H]1CN(C)Cc1ccc(-c2ccccc2)cc1 do in these assays?
NOMO-1 viab: inactive; U2OS ROS induce: inactive

How did Nc1ncnc(Sc2nc3ccccc3s2)c1[N+](=O)[O-] do in these assays?
NOMO-1 viab: 114; U2OS ROS induce: 100

How did Cc1ccc(S(=O)(=O)N(C)C[C@@H]2Oc3ccc(NC(=O)CCC(F)(F)F)cc3C(=O)N([C@@H](C)CO)C[C@@H]2C)cc1 do in these assays?
NOMO-1 viab: inactive; U2OS ROS induce: inactive

Results for CC(=O)NCCn1c(SCC(=O)NCc2ccccc2)nc2ccccc2c1=O ?
U2OS ROS induce: inactive

What do the screens show for `CNC[C@@H]1Oc2ccc(NC(=O)NC(C)C)cc2CC(=O)N([C@H](C)CO)C[C@@H]1C`?
NOMO-1 viab: inactive; U2OS ROS induce: 127

How did C[C@@H]1CN([C@H](C)CO)C(=O)Cc2cc(NS(=O)(=O)c3cn(C)cn3)ccc2O[C@@H]1CN(C)S(=O)(=O)c1cccs1 do in these assays?
NOMO-1 viab: inactive; U2OS ROS induce: inactive

How did COc1cc2c(cc1NC(=S)NCc1ccco1)oc1ccccc12 do in these assays?
NOMO-1 viab: 93; U2OS ROS induce: inactive

How did COc1ccc(C(=O)C(C)Oc2cccc(NC(=O)c3ccc([N+](=O)[O-])cc3)c2)cc1 (stereo not drawn) do in these assays?
NOMO-1 viab: inactive; U2OS ROS induce: inactive

Results for Cc1ccc(S(=O)(=O)N(C)C[C@H]2Oc3c(NC(=O)c4ccc(-c5nccs5)cc4)cccc3C(=O)N([C@@H](C)CO)C[C@H]2C)cc1 ?
NOMO-1 viab: inactive; U2OS ROS induce: inactive

How did C=C1C(=O)O[C@@H]2[C@H]3C(C)=CC(=O)C3=C(C)C[C@H](O[C@@H]3O[C@H](CO)[C@@H](O)[C@H](O)[C@H]3O)[C@@H]12 do in these assays?
NOMO-1 viab: inactive; U2OS ROS induce: inactive

How did CCCc1c(Cc2c(F)cccc2Cl)c(=O)oc2cc(O)ccc12 do in these assays?
NOMO-1 viab: 120; U2OS ROS induce: inactive

Results for CN(CCO)c1ccc(/C=N/NC(=O)CCCCCCC(=O)Nc2ccccc2O)cc1 ?
U2OS ROS induce: inactive

Results for CNC[C@H]1Oc2c(NC(=O)Nc3ccc4c(c3)OCO4)cccc2C(=O)N([C@@H](C)CO)C[C@@H]1C ?
NOMO-1 viab: inactive; U2OS ROS induce: inactive

What do the screens show for `C[C@@H]1CN([C@H](C)CO)C(=O)Cc2cc(NC(=O)CCCCCC(=O)Nc3ccccc3N)ccc2O[C@@H]1CN(C)CC1CCCCC1`?
NOMO-1 viab: 133.4; U2OS ROS induce: inactive

What do the screens show for `C[C@@H]1CCCCO[C@@H](CN(C)S(=O)(=O)c2ccc(Cl)cc2)[C@@H](C)CN([C@H](C)CO)C(=O)c2cc(NC(=O)Nc3cccc4ccccc34)ccc2O1`?
NOMO-1 viab: inactive; U2OS ROS induce: inactive

What do the screens show for `Cc1noc(C)c1NC(=O)N(C)C[C@@H]1Oc2ccc(NC(=O)Cn3cnnn3)cc2C(=O)N([C@@H](C)CO)C[C@@H]1C`?
NOMO-1 viab: inactive; U2OS ROS induce: inactive

Results for COc1ccc(-c2oc3cc(OC)c(OC)c(O)c3c(=O)c2OC)cc1OC ?
NOMO-1 viab: inactive; U2OS ROS induce: 82

Results for C[C@@H]1CN([C@H](C)CO)C(=O)Cc2cc(NC(=O)Nc3ccccc3)ccc2O[C@H]1CN(C)CC1CC1 ?
NOMO-1 viab: inactive; U2OS ROS induce: inactive

Results for Cc1noc(C)c1NC(=O)N(C)C[C@H]1Oc2ccc(NC(=O)CCN3CCOCC3)cc2C(=O)N([C@@H](C)CO)C[C@@H]1C ?
NOMO-1 viab: inactive; U2OS ROS induce: inactive

What do the screens show for `Cc1noc(C)c1NC(=O)Nc1cccc2c1O[C@@H](CN(C)S(=O)(=O)c1cn(C)cn1)[C@@H](C)CN([C@@H](C)CO)C2=O`?
NOMO-1 viab: inactive; U2OS ROS induce: inactive

How did C[C@H](CO)N1C[C@H](C)[C@H](CN(C)Cc2ccc(C(=O)Nc3ccccc3N)cc2)Oc2c(cccc2N(C)C)C1=O do in these assays?
NOMO-1 viab: 124.4; U2OS ROS induce: inactive

How did C[C@H]1CN([C@@H](C)CO)C(=O)Cc2cc(NC(=O)Nc3ccc4c(c3)OCO4)ccc2O[C@H]1CN(C)CC1CCCCC1 do in these assays?
NOMO-1 viab: inactive; U2OS ROS induce: inactive

High-throughput results from PubChem.
